Hit rate of the full screen: of about 360,000 compounds, about 1,700 (0.47%) were called active. Entries that show only a call come without a potency. Not shown: some 2% with an inconclusive outcome. The call rests on the fitted dose curve; in most records, active means well fitted inhibition curve with a large enough effect; inconclusive means small, poorly fitted or top-dose-only effect; inactive means no such curve, though single readings can be large or run the other way. Only a selection was taken, and actives are over-represented in it overall.
Potency means the concentration at half of the fitted maximal effect.

Bifunctional 3'-5' exonuclease/ATP-dependent helicase WRN (Homo sapiens), sequence (Q14191 whole entry, looked up): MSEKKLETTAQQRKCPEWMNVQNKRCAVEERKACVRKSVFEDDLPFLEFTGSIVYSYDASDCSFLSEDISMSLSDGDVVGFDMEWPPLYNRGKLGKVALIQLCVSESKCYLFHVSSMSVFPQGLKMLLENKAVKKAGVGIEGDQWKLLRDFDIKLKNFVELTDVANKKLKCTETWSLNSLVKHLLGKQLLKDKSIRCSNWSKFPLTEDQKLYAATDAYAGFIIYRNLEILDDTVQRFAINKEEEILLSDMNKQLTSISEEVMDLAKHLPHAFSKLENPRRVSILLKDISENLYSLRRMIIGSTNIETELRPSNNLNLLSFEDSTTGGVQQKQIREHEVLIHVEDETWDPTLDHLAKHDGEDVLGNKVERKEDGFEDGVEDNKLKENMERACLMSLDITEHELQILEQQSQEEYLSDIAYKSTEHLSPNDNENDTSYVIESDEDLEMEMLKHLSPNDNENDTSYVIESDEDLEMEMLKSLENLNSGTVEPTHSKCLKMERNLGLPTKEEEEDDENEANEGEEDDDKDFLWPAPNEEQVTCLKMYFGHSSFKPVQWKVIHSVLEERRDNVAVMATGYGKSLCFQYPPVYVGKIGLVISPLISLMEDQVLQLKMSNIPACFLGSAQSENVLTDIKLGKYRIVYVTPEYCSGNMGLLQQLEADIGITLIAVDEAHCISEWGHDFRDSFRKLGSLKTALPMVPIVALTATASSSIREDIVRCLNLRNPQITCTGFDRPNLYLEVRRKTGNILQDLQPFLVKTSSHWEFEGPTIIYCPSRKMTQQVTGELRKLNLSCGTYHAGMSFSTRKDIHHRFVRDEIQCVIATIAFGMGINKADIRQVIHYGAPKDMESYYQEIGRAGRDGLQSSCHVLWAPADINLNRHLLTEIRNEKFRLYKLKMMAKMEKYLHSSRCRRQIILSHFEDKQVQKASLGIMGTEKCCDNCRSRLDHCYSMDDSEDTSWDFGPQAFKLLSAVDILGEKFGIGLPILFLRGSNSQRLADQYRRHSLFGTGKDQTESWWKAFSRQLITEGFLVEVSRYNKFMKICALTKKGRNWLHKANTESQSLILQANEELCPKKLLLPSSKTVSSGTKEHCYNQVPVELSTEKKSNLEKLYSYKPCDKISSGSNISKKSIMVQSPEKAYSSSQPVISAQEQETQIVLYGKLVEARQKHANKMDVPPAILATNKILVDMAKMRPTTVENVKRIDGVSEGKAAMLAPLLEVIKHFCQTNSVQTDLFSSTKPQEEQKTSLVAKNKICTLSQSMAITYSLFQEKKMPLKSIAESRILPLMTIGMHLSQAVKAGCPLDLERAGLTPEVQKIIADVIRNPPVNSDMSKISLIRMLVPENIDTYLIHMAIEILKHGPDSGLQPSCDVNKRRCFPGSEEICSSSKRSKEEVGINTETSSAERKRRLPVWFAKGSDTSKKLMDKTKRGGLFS

The assay concerns the target Bifunctional 3'-5' exonuclease/ATP-dependent helicase WRN (Homo sapiens) (UniProt Q14191). The experiment in a line: qHTS for Inhibitors of WRN Helicase. Further: nearly all actives have a fitted effect of over 55% in size. The settings on record: WRN helicase unwinding, fluorescent forked duplex, kinetic; series mostly up to 114 µM. The text has this: Inhibition of DNA repair is proposed as a strategy for combating cancer. Synthetic lethality is an approach that exploits preexisting DNA repair deficiencies in certain tumors to develop inhibitors of DNA repair pathways that compensate for the tumor-associated DNA repair deficiency. Because helicases play critical roles in the DNA damage response and in DNA repair, particularly in actively dividing and replicating cells, characterization of synthetic lethal relationships of DNA helicases may be of value in developing improved anticancer treatment strategies; moreover, small molecules that specifically target a given DNA helicase may be useful for understanding its role in cellular nucleic acid metabolism. The goal of this project is to identify small molecule, non-covalent chemical inhibitors of the Werner syndrome (WS) helicase (WRN), which plays an important role in cell proliferation, the replication stress response, and DNA repair. […] The WRN gene product that is defective in the chromosomal instability disorder has DNA helicase and exonuclease activities and interacts with a number of nuclear proteins to maintain genomic stability. We will employ an optimized high-throughput screening assay that utilizes a fluorescence intensity modulation scheme with a fluorophore and quencher positioned near one another within a duplex deoxyoligonucleotide that contains a single forked structure. After a high-throughput screen of the ~350,000-member Molecular Libraries Small Molecule Repository (MLSMR) collection, followed by data analysis and hit selection, a panel of confirmatory, as well as secondary and ternary, assays will be employed to identify high-confidence WRN inhibitors. Structure-activity relationships will be investigated for the top candidate inhibitor series through medchem expansion. These are the results of the primary screening campaign against the MLSMR. NIH Chemical Genomics Center [NCGC] NIH Molecular Libraries Probe Centers Network [MLPCN] MLPCN Grant: MH096530 Assay Submitter (PI): Robert Brosh, National Institute of Aging
Three muL of reagents (buffer in columns 3 and 4 as negative controls; WRN at 20 nM final concentration in columns 1 and 2 as positive controls; columns 5-48 as test reactions) will be dispensed into a 1536-well Greiner black plate via solenoid-valve based nanoliter dispensers. Compounds (23 nL each in columns 5-48) and control (23 nL each in column 2 as dose-response) will be transferred via a Kalypsys pintool equipped with a 1536-pin array. Plates will be incubated for 15 min at room temperature, and then 1 µL of substrate (100 nM forked duplex oligonucleotide and 2 mM ATP final concentrations) will be added to start reaction, and plate will be transferred into a ViewLux high-throughput CCD imager where reaction progress is measured in kinetic mode using standard red-fluorescence optics (excitation filter 525 nm, emission filter 598 nm).
In general terms: qHTS replaces the single test concentration by a dilution series.
For `O=C(Nc1nnc(SCc2ccccc2Cl)s1)c1cccc([N+](=O)[O-])c1`, the Potency entry was “inactive”.

Turning to `CC1CCCN(CCCNC(=O)CN2C(=O)COc3ccc(S(=O)(=O)N4CCOCC4)cc32)C1` (configuration not stated), the Potency result was “inactive”.

Take `N#Cc1ccc(OCC(=O)NC(=O)NC2CCS(=O)(=O)C2)cc1` (configuration not stated): the Potency result was “inactive”.

Regarding `CCC(C)CN1C(=O)CSCC1(C)C(=O)NCc1ccccc1` (configuration not stated), the Potency entry is “inactive”.

Take `C#CCOCCOCCOCCNc1nc(N2CCOCC2)nc(N2CCN(C(=O)[C@H](Cc3ccc(O)cc3)n3cc(CCO)nn3)CC2)n1`: the Potency entry was “inactive”.

In the case of `CCN1CCC(O)(/C=C/c2ccc(C)cc2)C(C(=O)/C=C/c2ccc(C)cc2)C1` (configuration not stated), the Potency is 14.1 µM (active).

As for `O=S(=O)(Nc1ccc(O)c2ccccc12)c1ccc(OC(F)(F)F)cc1`, the Potency was 56.2 µM (active).

As to `CN(C(=O)COC(=O)Cc1ccccc1[N+](=O)[O-])C1CCS(=O)(=O)C1` (configuration not stated), the Potency entry is “inactive”.

In the case of `O=C(c1ccc(Cl)c(S(=O)(=O)N2CCCCCC2)c1)N1CCN(c2ccc(O)cc2)CC1`, the Potency entry was “inactive”.

Regarding `O=C(CSC1=Nc2ccccc2C2=NC(c3ccccc3)C(=O)N12)NCC1CCCO1` (configuration not stated), the Potency result was “inactive”.

Regarding `Cc1ccc(Cc2cnc(N)s2)o1`, the Potency is 44.7 µM (active).

On to `COc1ccccc1Cc1c(-c2ccc(Cl)cc2)nc2c3ccccc3ccn12`, for which the Potency result was “inactive”.

As for `COCCNC(=O)Nc1ccc2nc(-c3ccco3)c(-c3ccco3)nc2c1`, the Potency is 14.1 µM (active).

As for `CCCCn1c(SCc2ncc(-c3ccccc3)o2)nc2cc(S(N)(=O)=O)ccc21`, the Potency entry was “inactive”.

Consider `O=C(c1cc2cc(Br)cc(Br)c2oc1=O)N1CCOCC1`, for which the Potency result was “inactive”.

Turning to `CC(=O)Nc1cccc(-c2cc3nc(NCc4cccnc4)n(C)c(=O)c3s2)c1`, the Potency result was “inactive”.

As for `CSc1nnc(C2CCCN(CC(=O)Nc3ccccc3N3CCOCC3)C2)n1C(C)C` (configuration not stated), the Potency entry was “inactive”.

Take `N#Cc1c(N2CCCCC2)nc(N)c2c(N)nc(SCC(=O)O)cc12`: the Potency was 50.1 µM (active).

Turning to `COc1ccc(NC(=O)COc2ccc(C(=O)OCC(=O)N(C)C3CCS(=O)(=O)C3)cc2OC)cc1` (configuration not stated), the Potency result was “inactive”.

On to `COc1ccc(Br)cc1/C=N/Nc1ccc(S(=O)(=O)Nc2ccccc2C(=O)O)cc1[N+](=O)[O-]`, for which the Potency is 39.8 µM (active).

For the compound `Cc1c(C(=O)NCCN(C)C)oc2ccc(S(=O)(=O)N3CCCC3)cc12`, the Potency result was “inactive”.

Take `O=C(Nc1ccc(S(=O)(=O)N2CCOCC2)cc1)C1CCN(S(=O)(=O)c2ccc(Cl)cc2)CC1`: the Potency result is “inactive”.

Turning to `C#CCOCCOCCOCCNc1nc(N2CCN(C(=O)[C@H](CCCCN)n3cc([C@@H](N)C(C)CC)nn3)CC2)nc(N2CCN(C(=O)[C@H](Cc3ccc(O)cc3)n3cc([C@@H](N)C(C)CC)nn3)CC2)n1` (some centres not stated), the Potency result was “inactive”.

Take `Cc1[nH]c2ccccc2c1C(=O)c1cc([C@H](NC(=O)OC(C)(C)C)C(C)C)sc1N`: the Potency entry was “inactive”.

Take `COc1c(O)cc2oc(-c3ccc(O)c(O)c3)cc(=O)c2c1O`: the Potency was 25.1 µM (active).

In the case of `O=C1Nc2ccccc2NC(c2ccc3c(c2)OCO3)=C1N(Cc1ccc(F)cc1)C(=O)c1ccco1`, the Potency entry was “inactive”.

With `CO/N=C/c1ccc(N2CCN(C(=O)c3cccc(Cl)c3)CC2)c([N+](=O)[O-])c1`, the Potency entry is “inactive”.

On to `COc1cc(O)c2c(=O)c3c(O)c(O)ccc3oc2c1OC`, for which the Potency result was “inactive”.

As to `CCCCN(C=O)c1c(CC)nc2c(OCc3ccccc3C(=O)OC)cccn12`, the Potency entry is “inactive”.

Take `O=C(NCCCn1ccnc1)C(=O)c1cn(CC(=O)N2CCCCCC2)c2ccccc12`: the Potency entry is “inactive”.

In the case of `O=C(COC(=O)CCCN1C(=O)c2cccc3cccc(c23)C1=O)NC1CCS(=O)(=O)C1` (configuration not stated), the Potency entry was “inactive”.

For the compound `CS/C(=C\[N+](=O)[O-])Nc1ccc(C)cc1`, the Potency entry was “inactive”.

On to `COC(=O)[C@@]1(Cc2ccc(OC)cc2)[C@H]2c3cc(C(=O)N4CCCC4)n(Cc4ccc(OC(F)(F)F)cc4)c3C[C@H]2CN1C(=O)c1ccccc1`, for which the Potency result is “inactive”.

Turning to `CN(C)c1ccc(C(CNC(=O)c2ccc(F)cc2)c2c[nH]c3ccccc23)cc1` (configuration not stated), the Potency result is “inactive”.

Take `Cc1ccc(C2(c3ccc(C)cc3)NC(=O)N(Cc3c(C)noc3C)C2=O)cc1`: the Potency entry was “inactive”.

Turning to `Nc1ccc2nc3c(=O)[nH]c(=S)[nH]c3nc2c1`, the Potency is 7.08 µM (active).

For `C=CCN1CCN(c2ccncc2S(=O)(=O)N2CCN(C)CC2)CC1`, the Potency result is “inactive”.

Consider `O=C(c1cc(C2CCCCN2S(=O)(=O)c2ccccc2)on1)N1CCOCC1` (configuration not stated), for which the Potency result was “inactive”.

In the case of `CCCC1(C(=O)OC)NC(c2ccco2)C2C(=O)N(C)C(=O)C21` (configuration not stated), the Potency entry was “inactive”.

For the compound `CC(O)CN(Cc1ccc(Cl)cc1)CC(C)O` (configuration not stated), the Potency entry is “inactive”.

As for `CCCCn1c(N)c(N(CCOC)C(=O)c2sc3ccccc3c2Cl)c(=O)[nH]c1=O`, the Potency entry is “inactive”.

In the case of `CCOc1ccc(CCN2C(=O)C(=O)N([C@@H](CC(C)C)CN3CCC[C@H]3CN3C(=O)C(=O)NC[C@@H]3Cc3ccccc3)C[C@@H]2CC(C)C)cc1`, the Potency entry was “inactive”.

As to `CSc1nnc(SCc2nc3sc(C(=O)O)c(C)c3c(=O)[nH]2)s1`, the Potency was 35.5 µM (active).

With `Cn1ccc(=Nc2ccc(NC(=O)c3ccc(N=c4ccn(C)c5ccc([N+](=O)[O-])cc45)cc3)cc2)cc1`, the Potency is 39.8 µM (active).

For the compound `CCCC(NCC(=O)Nc1ccccc1C(=O)NC1CC1)c1ccccc1` (configuration not stated), the Potency entry was “inactive”.

As for `CCc1nnc(NC(=O)c2ccco2)s1`, the Potency result is “inactive”.

As for `O=C1CC2(CCCCC2)Oc2ccc(OCC(=O)N3CCOCC3)cc21`, the Potency entry was “inactive”.

The values are drawn from PubChem BioAssay AID651768 (National Center for Advancing Translational Sciences (NCATS), 2012).
